Test systems include DU-145 prostate; K-562 leukemia; MALME-3M melanoma; MDA-MB-231 breast; RXF 393 renal; SF-268 CNS; SF-295 CNS; SF-539 CNS; UACC-257 melanoma; M14 melanoma.
Common to all, as to assay: NCI-60 one-dose screen, 48 h (100 = growth as untreated, 0 = no growth, -100 = all killed)
Details in all cases: 10 µM unless noted

“And” between values parts separate entries of the source, which are not always exact repeats. Equal values may be shown once. Compounds without any hit were thinned out: in the full panel of roughly 83,000, 20% have a hit.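 Each cell line was grown in a 96-well plate and treated with one concentration of compound for 48 hours. Values below 10 were considered active.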 A number with no mark means an inactive call. The source made the active and inactive calls.

Turning to `CCOC(=O)C(N)Cc1cc(I)c(O)c(I)c1` (stereo not given), the growth was 109% and 107% with DU-145 prostate; 105% with K-562 leukemia; 115% with MALME-3M melanoma; 104% and 97.5% in the experiment on MDA-MB-231 breast; 105% and 112% in the experiment with RXF 393 renal; 99% and 100% with SF-268 CNS. Moreover, the growth in the experiment with SF-295 CNS is 115% and 124%; with SF-539 CNS, 115% and 102%; in the experiment on UACC-257 melanoma, 108%; in the experiment with M14 melanoma it was 105% and 104%.

Take `COC(=O)c1nc(=S)[nH]c(C(=O)OC)c1C(=O)c1ccc(OC)cc1`: the growth in the experiment with DU-145 prostate was 117%; with K-562 leukemia, 106%; with MALME-3M melanoma, 97.5%; in the experiment on MDA-MB-231 breast, 100%; with RXF 393 renal it was 108%; with SF-268 CNS, 112%. Further, the growth is 99.6% in the experiment on SF-295 CNS, 99.3% with SF-539 CNS, 109% with UACC-257 melanoma and 108% in the experiment with M14 melanoma.

Turning to `CC(C)(C)C1=CC(=O)C(C(C)(C)C)=CC1=O`, the growth with DU-145 prostate was 120% and 98.9%; with K-562 leukemia, 105% and 107%; in the experiment with MALME-3M melanoma, 94.5% and 107%; in the experiment on MDA-MB-231 breast, 107% and 109%; in the experiment with RXF 393 renal, 90.2% and 105%; in the experiment on SF-268 CNS it was 108% and 94.3%. Also, the growth with SF-295 CNS was 99.6% and 104%; with SF-539 CNS it was 87.3% and 108%; in the experiment with UACC-257 melanoma, 90.5% and 85%; with M14 melanoma it was 105%.

As for `COc1ccc(COC=O)cc1`, the growth with DU-145 prostate is 98.7%; in the experiment on K-562 leukemia, 96.5%; with MALME-3M melanoma it was 102%; in the experiment with MDA-MB-231 breast it was 112%; with RXF 393 renal, 110%; in the experiment on SF-268 CNS, 95.9%. Also, the growth with SF-295 CNS was 101%; in the experiment on SF-539 CNS it was 105%; with UACC-257 melanoma, 98.5%; in the experiment on M14 melanoma, 104%.

Take `CCCCCc1cc[n+](CC(=O)c2ccccc2)cc1`: the growth in the experiment with DU-145 prostate is 105% and 110%; with K-562 leukemia, 113% and 104%; with MALME-3M melanoma, 100% and 108%; with MDA-MB-231 breast it was 104% and 106%; with RXF 393 renal it was 98.6% and 110%; in the experiment with SF-268 CNS, 103% and 107%. Moreover, the growth in the experiment on SF-295 CNS is 94.1%; in the experiment with SF-539 CNS, 96.3% and 102%; with UACC-257 melanoma it was 99% and 106%; in the experiment with M14 melanoma, 100%.

With `CCc1ccccc1-n1[nH]c(C)c(C=N)c1=O`, the growth in the experiment on DU-145 prostate was 118%; in the experiment with K-562 leukemia, 96.5%; with MALME-3M melanoma it was 94.4%; in the experiment with MDA-MB-231 breast it was 106%; in the experiment on RXF 393 renal it was 103%; with SF-268 CNS it was 114%. Moreover, the growth in the experiment with SF-295 CNS was 99.3%; in the experiment with SF-539 CNS, 100%; in the experiment on UACC-257 melanoma, 116%; with M14 melanoma it was 109%.

In the case of `C(=N\OCCc1ccccc1)/c1ccccn1`, the growth was 111% and 106% in the experiment on DU-145 prostate; 115% with K-562 leukemia; 153% and 95.9% in the experiment with MALME-3M melanoma; 124% and 112% in the experiment with MDA-MB-231 breast; 116% and 119% with RXF 393 renal; 107% and 105% in the experiment on SF-268 CNS. In addition, the growth in the experiment with SF-295 CNS was 96.6%; in the experiment on SF-539 CNS, 104% and 93.6%; in the experiment on UACC-257 melanoma, 109% and 104%; in the experiment with M14 melanoma, 115% and 117%.

`O=C(c1ccncc1)c1c(Cc2ccccc2)ccc2ccccc12`: the growth in the experiment on DU-145 prostate is 99.2%; in the experiment on K-562 leukemia it was 101%; with MALME-3M melanoma it was 32.3%; with MDA-MB-231 breast it was 70.2%; in the experiment on RXF 393 renal, 84%; in the experiment on SF-268 CNS, 117%. For the same compound, the growth in the experiment with SF-295 CNS was 83.6%; in the experiment with SF-539 CNS it was 95.3%; in the experiment on UACC-257 melanoma, -14.4% (active); in the experiment with M14 melanoma, 108%.

For `O=C1c2cccnc2-c2ncccc21`, the growth was 112% [100 µM] with DU-145 prostate; 115% [100 µM] in the experiment with K-562 leukemia; 103% [100 µM] with MALME-3M melanoma; 118% [100 µM] in the experiment with MDA-MB-231 breast; 109% [100 µM] with RXF 393 renal; 106% [100 µM] with SF-268 CNS. Also, the growth in the experiment on SF-295 CNS was 103% [100 µM]; with SF-539 CNS it was 104% [100 µM]; in the experiment with UACC-257 melanoma it was 98% [100 µM]; with M14 melanoma, 104% [100 µM].

`COC(=O)C(Cc1cn(C(C)=O)c2ccccc12)P(=O)(OC)OC` (stereo not given): the growth was 109% in the experiment with DU-145 prostate; 102% in the experiment on K-562 leukemia; 96.1% with MALME-3M melanoma; 97.9% in the experiment on MDA-MB-231 breast; 116% with RXF 393 renal; 96.3% with SF-268 CNS. Besides, the growth in the experiment on SF-295 CNS is 97.1%; with SF-539 CNS, 97.3%; in the experiment on UACC-257 melanoma, 110%; in the experiment with M14 melanoma it was 91.9%.
